This note sets out measurements from PubChem BioAssay (NCATS).

Molecules are shown by their SMILES. Results filed as inconclusive are left out. Activity calls are given as the source filed them. Unless noted, the call rests on the fitted dose curve. Where only a bound is given, the exact number is not on record here.

For test [1], the target named is Lysosomal acid glucosylceramidase (Homo sapiens) (UniProt P04062). The experiment in a line: Glucocerebrosidase-p2 (AID 348; in the data active means potency below about 10 µM; further: potency means the concentration at half of the fitted maximal effect). The settings on record: purified GBA, blue fluorogenic substrate, 40 min. The method, boiled down: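 Compounds titrated from 0.6 nM upwards against 0.2 nM enzyme in pH 5.9 citric acid/KH2PO4, taurocholate, tween-20; blue fluorogenic substrate 80 uM, 40 min room temperature, stopped and read Ex 365/Em 440 for AC50.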
Chain of Lysosomal acid glucosylceramidase (Homo sapiens) (P04062 whole entry, looked up): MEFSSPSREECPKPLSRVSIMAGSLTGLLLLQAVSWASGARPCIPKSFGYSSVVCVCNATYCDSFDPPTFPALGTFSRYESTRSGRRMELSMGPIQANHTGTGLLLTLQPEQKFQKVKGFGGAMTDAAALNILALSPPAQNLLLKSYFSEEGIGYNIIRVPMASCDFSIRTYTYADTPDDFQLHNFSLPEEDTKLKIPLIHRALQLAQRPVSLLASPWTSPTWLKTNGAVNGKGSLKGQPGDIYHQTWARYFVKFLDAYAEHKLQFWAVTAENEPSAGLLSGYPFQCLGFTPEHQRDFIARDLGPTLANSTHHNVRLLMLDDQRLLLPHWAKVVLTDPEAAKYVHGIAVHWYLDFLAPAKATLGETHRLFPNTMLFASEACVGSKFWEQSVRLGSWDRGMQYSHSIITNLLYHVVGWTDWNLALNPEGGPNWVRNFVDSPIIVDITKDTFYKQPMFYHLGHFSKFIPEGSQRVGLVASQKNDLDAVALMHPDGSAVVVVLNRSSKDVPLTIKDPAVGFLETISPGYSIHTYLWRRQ

Test [2] can be described thus: AP1 Signaling Pathway (AID 357; active means well fitted curve in either direction with a large enough effect, not every such curve was filed as active;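 further: ME-180 reporter cells stimulated with EGF at its EC50 level; on the % scale 0 is the no-effect control and ±100 the full control effect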). To be noted: ME-180 AP-1-bla reporter, EGF-induced, beta-lactamase ratio, 5 h; at 7.69 µM (top of the series) unless noted. A digest of the protocol:
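A ratiometric CCF4 readout (405 nm excitation; 460 and 530 nm emission) quantified AP-1-driven beta-lactamase in ME-180 cells after 5 h with compound and EC50 EGF; AC50 values were derived for activators and inhibitors.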

The target of test [3] is Cytochrome P450 1A2 (Homo sapiens) (UniProt P05177). The experiment in a line: p450-cyp1a2 (AID 410). Further: potency means the concentration at half of the fitted maximal effect.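 On activity change, negative = inhibition: -100% = full effect of reference inhibitor.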 To be noted: recombinant CYP1A2, luciferin-ME demethylation, luminescence; series mostly up to 57 µM. A digest of the protocol: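 Luminescent readout of luciferin formed from Luciferin-ME by human CYP1A2; data normalized against complete inhibition by 57 uM furafylline. Enzyme 20nM, substrate 100uM at Km, 100mM KPO4 buffer, 60 min reaction at room temperature.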
Chain of Cytochrome P450 1A2 (Homo sapiens) (P05177 whole entry, looked up): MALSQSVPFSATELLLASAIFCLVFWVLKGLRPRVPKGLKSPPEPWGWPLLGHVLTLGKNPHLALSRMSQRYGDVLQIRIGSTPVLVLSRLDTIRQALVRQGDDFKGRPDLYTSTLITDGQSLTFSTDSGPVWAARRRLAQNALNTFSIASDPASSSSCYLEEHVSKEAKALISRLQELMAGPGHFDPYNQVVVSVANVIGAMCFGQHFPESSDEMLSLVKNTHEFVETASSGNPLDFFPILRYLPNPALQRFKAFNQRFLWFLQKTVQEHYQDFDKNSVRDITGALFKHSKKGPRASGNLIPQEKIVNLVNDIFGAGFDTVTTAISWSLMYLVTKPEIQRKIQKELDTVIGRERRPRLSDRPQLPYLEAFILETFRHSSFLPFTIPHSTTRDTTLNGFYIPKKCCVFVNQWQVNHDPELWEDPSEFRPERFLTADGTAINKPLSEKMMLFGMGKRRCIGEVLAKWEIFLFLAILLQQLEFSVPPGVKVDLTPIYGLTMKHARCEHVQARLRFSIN

Test [4] can be described thus: Stat Signaling Pathway (AID 446; active means well fitted curve in either direction with a large enough effect, not every such curve was filed as active;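 further: ME-180 cervical cancer cells given 40 pM IL-6 alongside compound; SIE-controlled beta-lactamase reporter measured as 460/530 nm FRET emission ratio; on the % scale 0 is the no-effect control and ±100 the full control effect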). The settings on record: ME-180 SIE beta-lactamase reporter, IL-6 stimulated, 5 h; at 7.69 µM (top of the series) unless noted. A digest of the protocol: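 Screening format detects activators and inhibitors alike: ME-180 SIE-bla cells stimulated at 40 pM IL-6 for 5 hrs with compound, then dual-emission beta-lactamase read at 405 nm excitation.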

Test [5] addresses Glucocorticoid receptor (Homo sapiens) (UniProt P04150). Description: GR-EFC Redistribution (AID 451). Further: potency means the concentration at half of the fitted maximal effect. To be noted: CHO-K1 GR-EFC translocation, beta-gal luminescence, 2 h. A digest of the protocol:
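Translocation of GR-ED fusion to nuclear EA restores b-gal, read by luminescence after 1 h room-temperature detection. Engineered CHO-K1 biosensor cells, 1,000/well, exposed 2 h at 37 C to titrations up to 46 uM final.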

Test [6] addresses Mitogen-activated protein kinase 10 (Mus musculus) (UniProt Q61831). Description: JNK3 AlphaScreen Assay (AID 530; active means well fitted curve in either direction with a large enough effect, not every such curve was filed as active;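 further: kinase came from lysate of stimulated human HepG2 cells; signal reports phosphorylation of biotinylated GST-cJun 1-79 at Ser73 with 10 µM ATP; on the % scale 0 is the no-effect control and ±100 the full control effect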). The settings on record: JNK3 lysate, c-Jun phosphorylation; series mostly up to 57.1 µM. The method, boiled down: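 Compound titrations were preincubated 15 minutes at room temperature with substrate, antibody and pre-activated JNK3-containing HepG2 lysate. Reactions were started with 10 uM ATP and stopped with EDTA-containing bead buffer for AlphaScreen detection.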
Background: Bead proximity is the source of the signal in Alpha formats.

The target of test [7] is 3',5'-cyclic-AMP phosphodiesterase 4B (Homo sapiens) (UniProt Q07343). The experiment in a line: qHTS Assay for Inhibitors of PDE-IV (AID 607; active means well fitted activation curve with a large enough effect in the main read-out, with a control signal flat, not every such curve was filed as active; further: % of control where 0% means no effect). To be noted: HEK293 ACTOne CNG channel cells, membrane potential fluorescence; series mostly up to 22.9 µM. A digest of the protocol:
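The readout is membrane depolarisation from a cAMP-sensing CNG channel, detected with a potential dye at ex 535/em 590. Cells were HEK293-derived (endogenous PDE-IV) at 1000 cells/well, titrated up to 22.9 uM final.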
(In qHTS, concentration-response curves come from the screen itself.)

The nature of test [8]: qHTS Assay for Lipid Storage Modulators (AID 1519). The settings on record: Drosophila S3 cells, BODIPY lipid droplet/cell ratio, laser cytometry, cells loaded with oleic acid; for activity change, negative = inhibition: at 57.5 µM (top of the series). The method, boiled down:
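Cells seeded at 5,000 per well were treated with compounds over a concentration series and loaded with oleic acid (400 uM, as added). Lipid droplet fluorescence (488 nm excitation, 500-530 nm channel) was read by laser-scanning cytometry and normalized to 20 uM Triacsin C.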

Test [9] can be described thus: Primary qHTS for small molecule stabilizers of the endoplasmic reticulum resident proteome: Secreted ER Calcium Modulated Protein (SERCaMP) assay (AID 1508630; active means well fitted curve in the direction sought with a large enough effect; an effect the other way counts as inactive or inconclusive; further: on the % scale 0 is the no-effect control and ±100 the full control effect). The settings on record: SH-SY5Y GLuc-SERCaMP (Gaussia luciferase released on ER calcium loss) secretion, thapsigargin, luminescence; series mostly up to 38.4 µM. The method, boiled down: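 GLuc-SERCaMP-expressing SH-SY5Y cells, pretreated 16 h with compound, are challenged with thapsigargin to empty ER calcium stores; after 4 h, coelenterazine is added directly to the medium and luminescence is imaged.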

Test [10] concerns the target Cytochrome P450 3A4 (Homo sapiens) (UniProt P08684). Description: qHTS Assay for Inhibitors and Substrates of Cytochrome P450 3A4 (AID 884; active means well fitted curve in the direction sought with a large enough effect; an effect the other way counts as inactive or inconclusive; further: on the % scale 0 is the no-effect control and ±100 the full control effect; nearly all actives have a fitted effect of over 50% in size). To be noted: recombinant CYP3A4, Luciferin-PPXE luminescence; series mostly up to 57.1 µM. A digest of the protocol:
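20 nM human CYP3A4 with 25 uM Luciferin-PPXE (at KM) in 200 mM KPO4, preincubated 10 min with compound; NADPH regeneration started a 60 min RT reaction. Luciferin detected by luminescence, normalized to 57 uM ketoconazole as full inhibition.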

Test [11] shares this target. The experiment in a line: qHTS Assay for Activators of Cytochrome P450 3A4 (AID 885; active means well fitted curve in the direction sought with a large enough effect; an effect the other way counts as inactive or inconclusive; further: nearly all actives have a fitted effect of over 65% in size; further: potency means the concentration at half of the fitted maximal effect). The settings on record: recombinant CYP3A4, Luciferin-PPXE luminescence, 60 min; series mostly up to 57.1 µM. A digest of the protocol:
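Steps: enzyme/substrate mix dispensed; compound added, 10 min RT; NADPH regeneration solution added, 60 min RT; luciferin detection buffer stops reaction; 20 min later luminescence measured.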

The target of test [12] is Cytochrome P450 2D6 (Homo sapiens) (UniProt P10635). Description: qHTS Assay for Inhibitors and Substrates of Cytochrome P450 2D6 (AID 891; active means well fitted curve in the direction sought with a large enough effect; an effect the other way counts as inactive or inconclusive; further: potency means the concentration at half of the fitted maximal effect; nearly all actives have a fitted effect of over 60% in size). The settings on record: recombinant CYP2D6, luciferin-ME EGE luminescence; series mostly up to 57.1 µM. A digest of the protocol: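 Human CYP2D6 (5 nM) with 30 uM Luciferin-ME EGE (at Km) in 100 mM KPO4, compound preincubated 10 min, then NADPH regeneration system for 60 min at room temperature. Luciferin read by luminescence; normalized to 1.43 uM quinidine.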
Chain of Cytochrome P450 2D6 (Homo sapiens) (P10635 whole entry, looked up): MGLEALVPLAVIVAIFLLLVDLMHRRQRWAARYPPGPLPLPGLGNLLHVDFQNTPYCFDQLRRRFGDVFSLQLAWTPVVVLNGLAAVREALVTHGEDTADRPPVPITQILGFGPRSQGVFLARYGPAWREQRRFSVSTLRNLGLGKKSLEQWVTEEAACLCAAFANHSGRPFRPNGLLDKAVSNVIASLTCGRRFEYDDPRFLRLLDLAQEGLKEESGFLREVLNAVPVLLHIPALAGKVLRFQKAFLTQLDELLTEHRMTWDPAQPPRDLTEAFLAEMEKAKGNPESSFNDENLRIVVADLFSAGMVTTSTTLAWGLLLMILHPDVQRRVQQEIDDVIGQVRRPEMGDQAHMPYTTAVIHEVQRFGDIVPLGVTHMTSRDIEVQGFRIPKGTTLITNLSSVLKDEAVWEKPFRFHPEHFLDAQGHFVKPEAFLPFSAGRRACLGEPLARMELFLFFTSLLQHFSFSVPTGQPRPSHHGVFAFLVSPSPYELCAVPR

Where [13] appears, read: measured here: cell count channel max response.
The mark [14] stands for this setting: measured here: lipid channel max response.

Chain of Cytochrome P450 3A4 (Homo sapiens) (P08684 whole entry, looked up): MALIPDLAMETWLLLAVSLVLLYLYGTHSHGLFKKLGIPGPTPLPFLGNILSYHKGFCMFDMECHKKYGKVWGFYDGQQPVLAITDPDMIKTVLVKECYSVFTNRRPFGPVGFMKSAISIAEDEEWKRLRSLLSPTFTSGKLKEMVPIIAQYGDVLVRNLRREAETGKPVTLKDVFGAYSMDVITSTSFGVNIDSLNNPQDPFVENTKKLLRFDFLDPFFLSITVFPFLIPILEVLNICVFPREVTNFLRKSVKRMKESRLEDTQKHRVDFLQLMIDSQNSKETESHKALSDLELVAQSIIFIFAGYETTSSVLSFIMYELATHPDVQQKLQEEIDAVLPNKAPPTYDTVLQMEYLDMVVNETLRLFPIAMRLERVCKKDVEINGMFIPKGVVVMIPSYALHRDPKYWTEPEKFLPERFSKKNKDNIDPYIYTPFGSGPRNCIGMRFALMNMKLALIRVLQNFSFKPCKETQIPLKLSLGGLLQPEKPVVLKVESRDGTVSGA
Chain of 3',5'-cyclic-AMP phosphodiesterase 4B (Homo sapiens) (Q07343 whole entry, looked up): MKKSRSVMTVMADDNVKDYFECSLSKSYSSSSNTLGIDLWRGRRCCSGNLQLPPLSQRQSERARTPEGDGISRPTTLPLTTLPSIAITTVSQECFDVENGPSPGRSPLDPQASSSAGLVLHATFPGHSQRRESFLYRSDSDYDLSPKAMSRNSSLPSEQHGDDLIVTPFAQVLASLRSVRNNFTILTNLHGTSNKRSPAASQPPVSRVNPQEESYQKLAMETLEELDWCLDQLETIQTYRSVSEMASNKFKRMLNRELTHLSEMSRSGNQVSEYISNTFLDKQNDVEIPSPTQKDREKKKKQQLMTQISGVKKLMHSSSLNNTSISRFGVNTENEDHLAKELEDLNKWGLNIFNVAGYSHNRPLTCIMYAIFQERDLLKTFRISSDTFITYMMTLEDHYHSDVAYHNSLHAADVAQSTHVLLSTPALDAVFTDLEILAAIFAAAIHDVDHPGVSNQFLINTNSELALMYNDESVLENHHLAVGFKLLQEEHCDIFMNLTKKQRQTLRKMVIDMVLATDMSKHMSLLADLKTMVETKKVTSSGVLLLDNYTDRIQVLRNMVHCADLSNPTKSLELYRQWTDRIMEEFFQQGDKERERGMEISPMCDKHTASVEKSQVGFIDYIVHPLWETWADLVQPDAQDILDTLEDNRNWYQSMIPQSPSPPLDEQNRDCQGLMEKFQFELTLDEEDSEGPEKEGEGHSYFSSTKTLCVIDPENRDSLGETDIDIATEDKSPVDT
Chain of Glucocorticoid receptor (Homo sapiens) (P04150 whole entry, looked up, the tested form may be a part): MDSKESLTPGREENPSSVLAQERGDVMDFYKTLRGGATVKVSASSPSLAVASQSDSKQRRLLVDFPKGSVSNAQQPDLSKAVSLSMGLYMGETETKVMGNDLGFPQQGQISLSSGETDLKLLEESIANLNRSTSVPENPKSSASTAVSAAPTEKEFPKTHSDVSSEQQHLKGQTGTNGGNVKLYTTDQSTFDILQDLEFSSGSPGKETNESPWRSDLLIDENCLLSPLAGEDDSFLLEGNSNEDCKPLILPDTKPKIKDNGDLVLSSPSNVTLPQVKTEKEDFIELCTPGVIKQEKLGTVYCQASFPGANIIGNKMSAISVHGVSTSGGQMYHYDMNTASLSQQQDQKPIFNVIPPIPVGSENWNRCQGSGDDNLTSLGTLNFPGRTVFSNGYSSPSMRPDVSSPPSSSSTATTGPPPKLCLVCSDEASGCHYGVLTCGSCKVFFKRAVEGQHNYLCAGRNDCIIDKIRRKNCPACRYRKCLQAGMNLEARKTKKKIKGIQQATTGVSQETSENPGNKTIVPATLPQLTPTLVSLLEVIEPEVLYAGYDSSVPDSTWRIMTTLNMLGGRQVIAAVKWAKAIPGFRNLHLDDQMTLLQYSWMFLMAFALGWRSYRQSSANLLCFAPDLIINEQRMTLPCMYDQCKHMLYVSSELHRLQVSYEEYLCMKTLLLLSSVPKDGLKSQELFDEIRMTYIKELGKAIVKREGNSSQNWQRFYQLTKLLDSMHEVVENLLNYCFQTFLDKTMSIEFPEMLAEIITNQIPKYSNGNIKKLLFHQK

`COCC(=O)N1CCC2(CC1)CCN(c1cccc(-c3ccccc3)c1)CC2`: the figures for the Potency in test [1], in test [3] and in test [5] were > 11.4 µM (inactive), 5.01 µM (active) and > 46 µM (inactive), respectively. The results for the activity change, negative = inhibition in test [2] and in test [8] were -4.83% (inactive) and -0.758% (inactive), respectively. The activity, negative = inhibition in test [4] is -8.32% (inactive). Also, the Potency entry in test [6] and in test [7] was “inactive” throughout. Moreover, the max response is -9.9% in test [8] (setting [13]) and -7.13% in test [8] (setting [14]). For the same molecule, in test [9], the result was inactive.
For `COc1ccc(C(=O)N2CCC3(CC2)CCN(C(c2ccccc2)c2ccccc2)CC3)cc1`, the Potency in [1] was > 11.4 µM (inactive); in test [5], > 46 µM (inactive); in test [11], 3.16 µM (active). The activity change, negative = inhibition in test [2] was 4.01% (inactive); in test [8] it was 2.48% (inactive). Moreover, the Potency result in [3], in [6], in [7] and in [10] was “inactive” each time. Also, the activity, negative = inhibition in test [4] was -17.5% (inactive). Also, the max response turned out to be 13.4% in [8] (setting [13]) and 21.1% in [8] (setting [14]). The result in test [9] was inactive.
For `O=C(c1ccco1)N1CCC2(CC1)CCN(C(c1ccccc1)c1ccccc1)CC2`, the Potency in [1] was > 11.4 µM (inactive); in test [5] it was > 46 µM (inactive); in test [11] it was 12.6 µM (active); in test [12] it was 5.01 µM (active). Moreover, the activity change, negative = inhibition is 0.867% (inactive) in test [2] and 3.39% (inactive) in [8]. For the same molecule, the Potency result in test [3], in test [6], in test [7] and in [10] was “inactive” each time. For the same molecule, in test [4], the activity, negative = inhibition is -7.63% (inactive). Also, the max response in test [8] (setting [13]) stood at 7.88%; in test [8] (setting [14]) it was 15%. For the same molecule, the outcome in test [9] was inactive.
For `Cc1noc(C)c1C(=O)N1CCC2(CCCN(Cc3ccccc3)C2)CC1`, the Potency is > 11.4 µM (inactive) in test [1] and > 46 µM (inactive) in [5]. In addition, the activity change, negative = inhibition was 3.01% (inactive) in [2] and 4.04% (inactive) in test [8]. For the same molecule, the Potency result in test [3], in test [6], in [7] and in test [11] was “inactive” throughout. Also, the activity, negative = inhibition in test [4] was 4.66% (inactive). The max response in test [8] (setting [13]) is 15.8%; in [8] (setting [14]), 21.7%. Further, the result in [9] was inactive.
For the molecule `Cn1cccc1C(=O)N1CCC2(CCN(Cc3nccs3)CC2)CC1`, the Potency was > 11.4 µM (inactive) in test [1] and > 46 µM (inactive) in [5]. The values for the activity change, negative = inhibition in test [2] and in test [8] were -5.06% (inactive) and -0.0655% (inactive), respectively. Further, the Potency result in test [3], in test [6], in test [7] and in test [10] was “inactive” throughout. Also, in [4], the activity, negative = inhibition was -1.77% (inactive). Further, the max response is -3.13% in test [8] (setting [13]) and -0.688% in [8] (setting [14]). The result in [9] was inactive.
In the case of `O=C(Nc1cccc(F)c1)N1CC[C@@]2(CCCN(C(=O)c3cc(C(F)(F)F)cc(C(F)(F)F)c3)C2)C1`, the Potency is > 11.4 µM (inactive) in test [1] and > 46 µM (inactive) in [5]. Also, the values for the activity change, negative = inhibition in [2] and in test [8] were -8.61% (inactive) and 5.77% (inactive), respectively. The Potency result in [3], in test [6], in test [7] and in test [11] was “inactive” each time. Also, the activity, negative = inhibition in test [4] was -4.49% (inactive). Besides, the max response in test [8] (setting [13]) was -3.02%; in test [8] (setting [14]), 6%. The outcome in [9] was inactive.
